Measurements taken from PubChem BioAssay (EPA / NIEHS).
Active and inactive are the calls of the source. Rule for the calls: active = hit-call score of the fitted dose curve at least 0.9, where 1 is the maximum; inactive = score below 0.9.

How the values were obtained:
Conditions in all cases: mRNA level, 48 h; actives raise or lower the signal
[1] = read-out: CFLAR gene, CFLAR (gene 8837); test: LTEA_HepaRG_CFLAR: Life Technologies and Expression Analysis (LTEA) Assay for CFLAR gene using HepaRG (AID 2283455)
In short: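 HepaRG, 48 h exposure, 8-pt conc-response (100 uM top, half-log), 0.5% DMSO vehicle, duplicates. CFLAR expression by qRT-PCR; ACTB/GAPDH/POLR2A normalization; gain or loss fit vs DMSO baseline.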

[2] = read-out: Forkhead box O1 (FOXO1), FOXO1 (gene 2308); test: LTEA_HepaRG_FOXO1: Life Technologies and Expression Analysis (LTEA) Assay for Forkhead box O1 (FOXO1) using HepaRG (AID 2283456)
In short: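 Readout is FOXO1 transcript level by multiplexed qRT-PCR against three housekeeping genes, curve-fitted in both directions relative to 0.5% DMSO vehicle. Human HepaRG cultures received chemicals for 48 h, up to 100 uM in half-log steps.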

[3] = read-out: growth arrest and DNA damage 45 (GADD45A), GADD45A (gene 1647); test: LTEA_HepaRG_GADD45A: Life Technologies and Expression Analysis (LTEA) Assay for growth arrest and DNA damage 45 (GADD45A) using HepaRG (AID 2283458)
In short: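 Human HepaRG liver cells are treated in duplicate for 48 h with chemicals in 0.5% DMSO, highest concentration 100 uM. Expression is read by qRT-PCR and analyzed in both directions against vehicle.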

[4] = read-out: Forkhead box O3 (FOXO3), FOXO3 (gene 2309); test: LTEA_HepaRG_FOXO3: Life Technologies and Expression Analysis (LTEA) Assay for Forkhead box O3 (FOXO3) using HepaRG (AID 2283459)
In short: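 HepaRG, 48 h post-dose; 8 conc., half-log from 100 uM, 0.5% DMSO, duplicates; serum-free induction medium. Readout: FOXO3 mRNA, TaqMan qRT-PCR, housekeeping-normalized. Bidirectional curve fit vs DMSO baseline.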

[5] = read-out: ABC Transporter (ABCB1), ABCB1 (gene 5243); test: LTEA_HepaRG_ABCB1: Life Technologies and Expression Analysis (LTEA) Assay for ABC Transporter (ABCB1) using HepaRG (AID 2283460)
In short: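 Expression of ABCB1 was quantified by qRT-PCR against three housekeeping genes after human HepaRG cultures received test chemicals for 48 hours. Concentrations spanned eight half-log steps topping at 100 uM in 0.5% DMSO; gain or loss of signal was fitted relative to vehicle.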

[6] = read-out: growth arrest and DNA damage 45 (GADD45B), GADD45B (gene 4616); test: LTEA_HepaRG_GADD45B: Life Technologies and Expression Analysis (LTEA) Assay for growth arrest and DNA damage 45 (GADD45B) using HepaRG (AID 2283461)
In short: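 qRT-PCR read-out (Fluidigm TaqMan, housekeeping-normalized) of mRNA change in human HepaRG cells after 48 h chemical exposure; 8-point curve, top 100 uM, half-log steps, 0.5% DMSO vehicle; gain or loss fitted relative to DMSO baseline.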

[7] = read-out: ABC Transporter (ABCC3), ABCC3 (gene 8714); test: LTEA_HepaRG_ABCC3: Life Technologies and Expression Analysis (LTEA) Assay for ABC Transporter (ABCC3) using HepaRG (AID 2283462)
In short: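 qRT-PCR read-out of ABCC3 transcript, normalized to three housekeeping genes (ACTB, GAPDH, POLR2A), after 48 h chemical exposure of human HepaRG cells. Eight half-log concentrations, highest 100 uM, in 0.5% DMSO; gain or loss fitted relative to DMSO baseline.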

[8] = read-out: ABC Transporter (ABCB11), ABCB11 (gene 8647); test: LTEA_HepaRG_ABCB11: Life Technologies and Expression Analysis (LTEA) Assay for ABC Transporter (ABCB11) using HepaRG (AID 2283463)
In short: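 ABCB11 transcript levels are read by Fluidigm TaqMan qRT-PCR after 48 h chemical treatment of human HepaRG cells. Concentrations span 100 uM downward in half-log steps with 0.5% DMSO; gain or loss is fitted against DMSO controls.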

[9] = read-out: ABC Transporter (ABCC2), ABCC2 (gene 1244); test: LTEA_HepaRG_ABCC2: Life Technologies and Expression Analysis (LTEA) Assay for ABC Transporter (ABCC2) using HepaRG (AID 2283464)
In short: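 qRT-PCR (TaqMan, Fluidigm array) read-out of ABCC2 mRNA, normalized to three housekeeping genes. Differentiated HepaRG cells were treated 48 h in serum-free induction medium with 8-point half-log series from 100 uM in 0.5% DMSO; curves fitted bidirectionally relative to DMSO.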

[10] = read-out: Broad substrate specificity ATP-binding cassette transporter ABCG2 (Homo sapiens) (UniProt Q9UNQ0); test: LTEA_HepaRG_ABCG2: Life Technologies and Expression Analysis (LTEA) Assay for ABC Transporter (ABCG2) using HepaRG (AID 2283465)
In short: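 Read-out is ABCG2 mRNA induction or loss quantified by qRT-PCR after 48 h chemical treatment of human HepaRG cells, normalized to three housekeeping genes. Concentrations reached 100 uM top in half-log steps; fitting was bidirectional against 0.5% DMSO.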

[11] = read-out: ATP-citrate lyase (ACLY), ACLY (gene 47); test: LTEA_HepaRG_ACLY: Life Technologies and Expression Analysis (LTEA) Assay for ATP-citrate lyase (ACLY) using HepaRG (AID 2283466)
In short: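 HepaRG, 48 h exposure, 8-pt half-log dilutions (top 100 uM), 0.5% DMSO. Readout: ACLY mRNA, TaqMan qRT-PCR, housekeeping-normalized (ACTB/GAPDH/POLR2A). Bidirectional curve fit vs DMSO.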

[12] = read-out: Peroxisomal acyl-coenzyme A oxidase 1 (ACOX1) gene, ACOX1 (gene 51); test: LTEA_HepaRG_ACOX1: Life Technologies and Expression Analysis (LTEA) Assay for Peroxisomal acyl-coenzyme A oxidase 1 (ACOX1) gene using HepaRG (AID 2283467)
In short: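 Measured by qRT-PCR against three housekeeping genes: ACOX1 transcript change in human HepaRG cells after 48 h dosing. Concentrations ran up to 100 uM in half-log steps. Curves were fitted bidirectionally relative to 0.5% DMSO.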

[13] = read-out: Alkaline Phosphatase, Placental (ALPP) gene, ALPP (gene 250); test: LTEA_HepaRG_ALPP: Life Technologies and Expression Analysis (LTEA) Assay for Alkaline Phosphatase, Placental (ALPP) gene using HepaRG (AID 2283468)
In short: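 qRT-PCR readout of ALPP mRNA (Fluidigm TaqMan), normalized to ACTB/GAPDH/POLR2A, after 48 h chemical exposure of HepaRG cells; 8-point half-log series, top 100 uM, 0.5% DMSO vehicle. Bidirectional curve fit versus DMSO baseline.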

[14] = read-out: Bcl-2 (BAD) gene, BAD (gene 572); test: LTEA_HepaRG_BAD: Life Technologies and Expression Analysis (LTEA) Assay for Bcl-2 (BAD) gene using HepaRG (AID 2283469)
In short: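 BAD transcript change, measured by qRT-PCR against three housekeeping genes and fitted in both directions relative to 0.5% DMSO, after 48 h chemical treatment of human HepaRG liver cells at concentrations up to 100 uM.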

[15] = read-out: Bcl-2 (BAX) gene, BAX (gene 581); test: LTEA_HepaRG_BAX: Life Technologies and Expression Analysis (LTEA) Assay for Bcl-2 (BAX) gene using HepaRG (AID 2283470)
In short: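 Concentration-response endpoint fitted in both directions relative to 0.5% DMSO vehicle. Human HepaRG cultures receive test chemicals for 48 h at up to 100 uM; BAX mRNA is quantified by qRT-PCR against housekeeping genes.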

[16] = read-out: adenosine kinase (ADK) gene, ADK (gene 132); test: LTEA_HepaRG_ADK: Life Technologies and Expression Analysis (LTEA) Assay for adenosine kinase (ADK) gene using HepaRG (AID 2283471)
In short: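 Read-out is ADK transcript level measured by qRT-PCR and normalised to three housekeeping genes. Cells are human HepaRG, dosed for 48 h at up to 100 uM in 0.5% DMSO. Gain or loss of signal is fitted against DMSO controls.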

[17] = read-out: Alpha-fetoprotein (AFP) gene, AFP (gene 174); test: LTEA_HepaRG_AFP: Life Technologies and Expression Analysis (LTEA) Assay for Alpha-fetoprotein (AFP) gene using HepaRG (AID 2283472)
In short: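 After a 48 h plating period, cells are moved to serum-free induction medium and dosed in duplicate (100 uM maximum, half-log dilutions, 0.5% DMSO) for another 48 h. Total RNA goes to TaqMan qRT-PCR; AFP signal is housekeeping-normalized.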

[18] = read-out: BCL2L11 (gene 10018); test: LTEA_HepaRG_BCL2L11: Life Technologies and Expression Analysis (LTEA) Assay for Bcl-2 (BCL2L11) gene using HepaRG (AID 2283473)
In short: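 HepaRG, 48 h exposure, 8-pt half-log series from 100 uM in 0.5% DMSO, duplicates; qRT-PCR (Fluidigm TaqMan) for BCL2L11, housekeeping-normalized; bidirectional curve fit relative to DMSO baseline.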

[19] = read-out: Apolipoprotein A-V (APOA5) gene, APOA5 (gene 116519); test: LTEA_HepaRG_APOA5: Life Technologies and Expression Analysis (LTEA) Assay for Apolipoprotein A-V (APOA5) gene using HepaRG (AID 2283474)
In short: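 HepaRG, 48 h chemical exposure in serum-free induction medium, 8-pt half-log series (top 100 uM), 0.5% DMSO vehicle, duplicates. Readout: APOA5 mRNA by qRT-PCR, housekeeping-normalized; bidirectional fit vs DMSO baseline.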

[20] = read-out: Apoptosis regulator Bcl-2 (Homo sapiens) (UniProt P10415); test: LTEA_HepaRG_BCL2: Life Technologies and Expression Analysis (LTEA) Assay for Bcl-2 gene using HepaRG (AID 2283475);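 note: BCL2 transcript by TaqMan qRT-PCR normalised to ACTB GAPDH and POLR2A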
In short: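 Expression change of BCL2 mRNA in HepaRG after 48 h dosing, quantified by TaqMan qRT-PCR against three endogenous controls. Concentration-response used eight points up to 100 uM, vehicle 0.5% DMSO.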

Measured: outcome

Chain of Broad substrate specificity ATP-binding cassette transporter ABCG2 (Homo sapiens) (Q9UNQ0 whole entry, looked up): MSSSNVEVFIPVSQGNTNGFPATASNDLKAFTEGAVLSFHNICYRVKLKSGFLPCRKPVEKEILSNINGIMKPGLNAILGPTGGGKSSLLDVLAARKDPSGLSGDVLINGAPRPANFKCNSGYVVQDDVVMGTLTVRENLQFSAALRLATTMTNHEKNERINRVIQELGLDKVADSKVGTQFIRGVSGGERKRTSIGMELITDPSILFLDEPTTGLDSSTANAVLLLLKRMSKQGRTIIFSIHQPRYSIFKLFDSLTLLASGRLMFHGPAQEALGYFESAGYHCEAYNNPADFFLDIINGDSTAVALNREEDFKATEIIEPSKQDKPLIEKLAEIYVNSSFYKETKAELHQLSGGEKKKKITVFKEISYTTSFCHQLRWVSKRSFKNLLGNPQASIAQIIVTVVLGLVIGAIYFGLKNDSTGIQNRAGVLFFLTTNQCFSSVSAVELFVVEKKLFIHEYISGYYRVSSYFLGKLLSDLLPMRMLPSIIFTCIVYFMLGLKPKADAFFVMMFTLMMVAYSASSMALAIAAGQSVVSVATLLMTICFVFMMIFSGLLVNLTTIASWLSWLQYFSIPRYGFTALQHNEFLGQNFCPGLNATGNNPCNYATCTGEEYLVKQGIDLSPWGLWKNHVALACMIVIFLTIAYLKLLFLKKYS
Chain of Apoptosis regulator Bcl-2 (Homo sapiens) (P10415 whole entry, looked up): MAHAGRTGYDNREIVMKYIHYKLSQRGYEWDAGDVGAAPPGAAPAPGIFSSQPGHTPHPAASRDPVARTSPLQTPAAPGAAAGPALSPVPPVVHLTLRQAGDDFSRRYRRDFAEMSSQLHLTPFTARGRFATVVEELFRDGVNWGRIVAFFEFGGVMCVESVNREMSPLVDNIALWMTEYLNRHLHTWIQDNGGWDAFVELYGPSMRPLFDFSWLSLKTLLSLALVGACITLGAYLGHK

O=C(CCl)c1ccccc1
inactive: all assays above

N#CCCCCC#N
inactive: all assays above

O=[N+]([O-])c1ccc(Cl)cc1
inactive: all assays above
